# Measured values from PubChem BioAssay (NCI).
# About 79,000 compounds went through this panel and 15% of them were active in at least one assay; those are over-represented in the sample as a whole. Unmarked numbers belong to inactive results. Active and inactive are the calls of the source. Cut-off read from the data, not from the text of the source: active = growth inhibition above about 70%; inactive = the rest.
# Experiments:
# [1] = NCI Yeast Anticancer Drug Screen. Data for the rad52 strain (AID 147);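 note: 0% = growth of vehicle-treated control cultures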; conditions: S. cerevisiae rad52 mutant growth inhibition, stronger effect = higher value
# Outline: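 Vehicle-treated cultures served as the reference for growth inhibition of compound-exposed yeast bearing a DNA repair mutation.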
# [2] = NCI Yeast Anticancer Drug Screen. Data for the wt1 strain (AID 149);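 note: 0% = growth of vehicle-treated wt1 cultures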; conditions: S. cerevisiae wt1 strain (SPY 50644) growth inhibition, stronger effect = higher value
# Outline: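 Using yeast strain wt1, compound-induced growth inhibition was determined against vehicle-treated cultures.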
# [3] = NCI Yeast Anticancer Drug Screen. Data for the rad50EPP+ strain (AID 151);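 note: 0% = growth of vehicle-treated control cultures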; conditions: S. cerevisiae rad50 mutant strain, stronger effect = higher value
# Outline: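 In this screen, rad50EPP+ yeast were exposed to compounds. Growth inhibition was scored against vehicle-treated controls.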
# [4] = NCI Yeast Anticancer Drug Screen. Data for the mgt1 strain (AID 153); conditions: S. cerevisiae mgt1 mutant growth inhibition, stronger effect = higher value
# Outline: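 mgt1 strain exposed; growth vs vehicle control recorded as inhibition.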
# [5] = NCI Yeast Anticancer Drug Screen. Data for the rad50 strain (AID 155);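 note: 0% = growth of vehicle-only cultures of the same strain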; conditions: S. cerevisiae rad50 strain growth inhibition, stronger effect = higher value
# Outline: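 Relative growth inhibition (compound vs vehicle) was measured in yeast with a defined repair-gene alteration.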
# [6] = NCI Yeast Anticancer Drug Screen. Data for the mec2-1 strain (AID 157); conditions: S. cerevisiae mec2-1 strain, stronger effect = higher value
# Outline: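 Vehicle-treated cultures served as reference for growth inhibition of compound-exposed mec2-1 yeast.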
# [7] = NCI Yeast Anticancer Drug Screen. Data for the rad14 strain (AID 159);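 note: 0% = growth of vehicle-treated control cultures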; conditions: S. cerevisiae rad14 strain growth inhibition, stronger effect = higher value
# Outline: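 Screen for anticancer potential: a yeast strain altered in DNA damage repair is grown with compound, and reduced growth is quantified against vehicle controls.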
# [8] = NCI Yeast Anticancer Drug Screen. Data for the sgs1 mgt1 strain (AID 161);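 note: 0% = growth of cultures given vehicle only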; conditions: S. cerevisiae sgs1 mgt1 strain, stronger effect = higher value
# Outline: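 Test agents were incubated with a DNA-repair-mutant yeast strain. Growth was then read and compared against vehicle-treated controls.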
# [9] = NCI Yeast Anticancer Drug Screen. Data for the CLN2oe strain (AID 163);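 note: 0% = growth of vehicle-only control cultures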; conditions: S. cerevisiae CLN2oe strain, stronger effect = higher value
# Outline: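 Inhibition relative to vehicle-treated yeast is reported. Cells: strain with genetic alteration in cell-cycle control, grown with compound.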
# [10] = NCI Yeast Anticancer Drug Screen. Data for the cln2 rad14 strain (AID 165);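 note: 0% = growth equal to vehicle treated cultures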; conditions: S. cerevisiae cln2 rad14 strain, stronger effect = higher value
# Outline: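 Each compound was tested on cln2 rad14 yeast. Inhibition of growth was calculated against vehicle-exposed controls.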
# [11] = NCI Yeast Anticancer Drug Screen. Data for the bub3 strain (AID 167); conditions: S. cerevisiae bub3 mutant strain, stronger effect = higher value
# Outline: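 Screening used yeast with an engineered genetic alteration affecting cell cycle control. Compound-exposed cultures were compared with vehicle cultures, and reduced growth was taken as inhibition.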
# [12] = NCI Yeast Anticancer Drug Screen. Data for the wt2 strain (AID 169);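 note: 0% = growth of vehicle-treated yeast cultures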; conditions: S. cerevisiae wt2 strain growth inhibition, stronger effect = higher value
# Outline: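 Inhibition of yeast growth was determined after compound treatment, normalised to controls receiving only vehicle.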
# [13] = NCI Yeast Anticancer Drug Screen. Data for the sgs1 strain (AID 173);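 note: 0% = growth of vehicle-only control cultures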; conditions: S. cerevisiae sgs1 mutant, stronger effect = higher value
# Outline: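 Screen format: yeast with repair or checkpoint alterations, compound exposure, growth read relative to vehicle.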
# [14] = NCI Yeast Anticancer Drug Screen. Data for the mlh1 rad18 strain (AID 175); conditions: S. cerevisiae mlh1 rad18 strain growth inhibition, stronger effect = higher value
# Outline: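 Vehicle-treated cultures served as the reference for growth inhibition in a yeast strain carrying DNA damage repair alterations exposed to each compound.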
# [15] = NCI Yeast Anticancer Drug Screen. Data for the rad18 strain (AID 177); conditions: S. cerevisiae rad18 mutant growth inhibition, stronger effect = higher value
# Outline: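 Test articles were incubated with altered yeast defective in DNA damage repair. Results are given as inhibition of growth versus vehicle.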
# [16] = at 5.0 µM (retest, dose inferred, filed as 0.5)
# [17] = at 50.0 µM (retest, dose inferred, filed as 5.0)
smiles,measurement,setting,value
Oc1c2c(c(O)c3ccccc13)C1(N=N2)c2ccccc2Oc2ccccc21,growth inhibition,[1]; at 1.2 µM,20%
same,growth inhibition,[1]; at 3.7 µM,72% (active)
same,growth inhibition,[1]; at 11.0 µM,98% (active)
same,growth inhibition,[1]; at 33.0 µM,97% (active)
same,growth inhibition,[1]; at 100.0 µM,93% (active)
same,growth inhibition,[2]; at 1.2 µM,2%
same,growth inhibition,[2]; at 3.7 µM,34%
same,growth inhibition,[2]; at 11.0 µM,98% (active)
same,growth inhibition,[2]; at 33.0 µM,98% (active)
same,growth inhibition,[2]; at 100.0 µM,96% (active)
same,growth inhibition,[3]; at 1.2 µM,8%
same,growth inhibition,[3]; at 3.7 µM,54%
same,growth inhibition,[3]; at 11.0 µM,93% (active)
same,growth inhibition,[3]; at 33.0 µM,95% (active)
same,growth inhibition,[3]; at 100.0 µM,85% (active)
same,growth inhibition,[4]; at 1.2 µM,10%
same,growth inhibition,[4]; at 3.7 µM,47%
same,growth inhibition,[4]; at 11.0 µM,98% (active)
same,growth inhibition,[4]; at 33.0 µM,97% (active)
same,growth inhibition,[4]; at 100.0 µM,94% (active)
same,growth inhibition,[5]; at 1.2 µM,17%
same,growth inhibition,[5]; at 3.7 µM,82% (active)
same,growth inhibition,[5]; [16],46%
same,growth inhibition,[5]; at 11.0 µM,98% (active)
same,growth inhibition,[5]; at 33.0 µM,94% (active)
same,growth inhibition,[5]; [17],98% (active)
same,growth inhibition,[5]; at 50.0 µM,98.5% (active)
same,growth inhibition,[5]; at 100.0 µM,90% (active)
same,growth inhibition,[6]; at 1.2 µM,10%
same,growth inhibition,[6]; at 3.7 µM,44%
same,growth inhibition,[6]; [16],31%
same,growth inhibition,[6]; at 11.0 µM,98% (active)
same,growth inhibition,[6]; at 33.0 µM,97% (active)
same,growth inhibition,[6]; [17],98% (active)
same,growth inhibition,[6]; at 50.0 µM,98.7% (active)
same,growth inhibition,[6]; at 100.0 µM,94% (active)
same,growth inhibition,[7]; at 1.2 µM,17%
same,growth inhibition,[7]; at 3.7 µM,44%
same,growth inhibition,[7]; at 11.0 µM,98% (active)
same,growth inhibition,[7]; at 33.0 µM,96% (active)
same,growth inhibition,[7]; at 100.0 µM,92% (active)
same,growth inhibition,[8]; [16],57%
same,growth inhibition,[8]; [17],98% (active)
same,growth inhibition,[8]; at 50.0 µM,98.6% (active)
same,growth inhibition,[9]; at 1.2 µM,15%
same,growth inhibition,[9]; at 3.7 µM,39%
same,growth inhibition,[9]; at 11.0 µM,98% (active)
same,growth inhibition,[9]; at 33.0 µM,95% (active)
same,growth inhibition,[9]; at 100.0 µM,88% (active)
same,growth inhibition,[10]; [16],19%
same,growth inhibition,[10]; [17],97% (active)
same,growth inhibition,[10]; at 50.0 µM,92.2% (active)
same,growth inhibition,[11]; at 1.2 µM,8%
same,growth inhibition,[11]; at 3.7 µM,62%
same,growth inhibition,[11]; [16],21%
same,growth inhibition,[11]; at 11.0 µM,98% (active)
same,growth inhibition,[11]; at 33.0 µM,96% (active)
same,growth inhibition,[11]; [17],97% (active)
same,growth inhibition,[11]; at 50.0 µM,99% (active)
same,growth inhibition,[11]; at 100.0 µM,93% (active)
same,growth inhibition,[12]; at 1.2 µM,4%
same,growth inhibition,[12]; at 3.7 µM,49%
same,growth inhibition,[12]; at 11.0 µM,98% (active)
same,growth inhibition,[12]; at 33.0 µM,97% (active)
same,growth inhibition,[12]; at 100.0 µM,94% (active)
same,growth inhibition,[13]; at 1.2 µM,14%
same,growth inhibition,[13]; at 3.7 µM,81% (active)
same,growth inhibition,[13]; at 11.0 µM,98% (active)
same,growth inhibition,[13]; at 33.0 µM,98% (active)
same,growth inhibition,[13]; at 100.0 µM,95% (active)
same,growth inhibition,[14]; [16],42%
same,growth inhibition,[14]; [17],98% (active)
same,growth inhibition,[14]; at 50.0 µM,98% (active)
same,growth inhibition,[15]; at 1.2 µM,18%
same,growth inhibition,[15]; at 3.7 µM,74% (active)
same,growth inhibition,[15]; at 11.0 µM,98% (active)
same,growth inhibition,[15]; at 33.0 µM,96% (active)
same,growth inhibition,[15]; at 100.0 µM,92% (active)
